Source: PubChem BioAssay (NCATS)
“And” between values parts separate entries of the source, which are not always exact repeats. Identical values can stand only once. Results filed as inconclusive are left out. The source made the active and inactive calls. Calls follow the shape of the dose curve; as a rule, active = well fitted curve in the direction sought with a large enough effect; inconclusive = small, poorly fitted or top-dose-only effect, or another doubt; inactive = no such curve, though single readings can be large; an effect the other way counts as inactive or inconclusive.

Tests used:
[1] = qHTS assay for measurement of the activity of small molecule inhibitors on Zika virus induced Caspase-3 activity in human astrocytoma cells (AID 1224859)
In short: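 Caspase activation in ZIKV-infected SNB-19 cells (2 FFU/cell, 6 h) measured by Caspase-Glo 3/7 luminescence after 30 min RT; compound pre-incubated 1 h; normalised to uninfected and infected controls.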

[2] = qHTS Screen of the MIPE 4.0 Collection Against Ewings Sarcoma (TC71) (AID 1259253); also: nearly all actives have a fitted effect of over 40% in size; also: potency is read from the fitted curve at half-maximal effect
In short: (§1)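 After a 4 h attachment period in RPMI/5% FBS, cells were pin-dosed with test compounds; DMSO served as negative and 9.2 uM bortezomib (final) as positive control. Luminescent CellTiter-Glo signal at 48 h defined viability.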

[3] = qHTS Screen of the MIPE 4.0 Collection Against Ewings Sarcoma (EW8) (AID 1259255); also: nearly all actives have a fitted effect of over 35% in size; also: potency is read from the fitted curve at half-maximal effect
In short: as §1

[4] = qHTS Screen of the MIPE 4.0 Collection Against Ewings Sarcoma (TC32) (AID 1259256); also: nearly all actives have a fitted effect of over 45% in size; also: potency is read from the fitted curve at half-maximal effect
In short: as §1

[5] = Identifying Small Molecule Inhibitors of Pancreatic Cancer Stem Cells (A2780, Spheroid) (AID 1259357); details: Potency: A2780 spheroid viability;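 also: compound exposure lasted 48 h before the ATP luminescence read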; also: potency is read from the fitted curve at half-maximal effect
In short: (§2)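 Viability is scored by CellTiter-Glo luminescence 48 h after dosing, expressed as percent activity against vehicle and no-cell references. Spheroid formats rely on cells cultured 14 days in stem cell media beforehand.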

[6] = Identifying Small Molecule Inhibitors of Pancreatic Cancer Stem Cells (SN12C, Spheroid) (AID 1259360); details: Potency: SN12C spheroid viability; also: potency is read from the fitted curve at half-maximal effect
In short: as §2

[7] = Identifying Small Molecule Inhibitors of Pancreatic Cancer Stem Cells (A278, Adherent) (AID 1259361);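 also: viability read after 48 h compound exposure; nearly all actives have a fitted effect of over 35% in size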
In short: (§3)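 Adherent (2D) versus sphere (3D) formats; spheres generated 14 d in SCM beforehand. Compound transferred by pin tool after 4 h, 48 h incubation, CellTiter-Glo endpoint.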

[8] = Identifying Small Molecule Inhibitors of Pancreatic Cancer Stem Cells (Panc1, Adherent) (AID 1259362); details: Potency: viability; also: potency is read from the fitted curve at half-maximal effect
In short: as §3

[9] = P-glycoprotein substrates identified in KB-8-5-11 adenocarcinoma cell line, qHTS therapeutic library screen (AID 1346987); also: nearly all actives have a fitted effect of over 65% in size; also: potency is read from the fitted curve at half-maximal effect
In short: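 In this qHTS, P-gp-rich KB-8-5-11 cells received library compounds across a concentration range. Viability was quantified by luminescence after 72 h at 37 degree C.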

[10] = NS1 protein of Zika virus - qHTS assay to identify small molecule inhibitors in human HEK 293 cells (AID 1347053); also: nearly all actives have a fitted effect of over 55% in size; also: potency is read from the fitted curve at half-maximal effect
In short: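 Compound-treated (1 h pre-infection) HEK 293 cells infected with ZIKV MR766, MOI = 0.5; after 24 h at 37 C, NS1 read by TR-FRET; data normalized to uninfected and infected controls.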

[11] = qHTS Screen of the MIPE 4.0 Collection Against Ewings Sarcoma (RDES) (AID 1259252); also: nearly all actives have a fitted effect of over 35% in size; also: potency is read from the fitted curve at half-maximal effect
In short: as §1

[12] = Identifying Small Molecule Inhibitors of Pancreatic Cancer Stem Cells (SN12C, Adherent) (AID 1259358);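 also: cell survival measured after 48 h of compound exposure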; also: potency is read from the fitted curve at half-maximal effect
In short: as §3

[13] = Identifying Small Molecule Inhibitors of Pancreatic Cancer Stem Cells (Panc1, Spheroid) (AID 1259359);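 also: potency is read from the fitted curve at half-maximal effect; compound exposure lasted 48 h before reading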
In short: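 Monolayer and spheroid cultures are compared. Spheroids form over 14 days in stem cell medium on hydrogel-coated low-attachment plates, then are exposed to compound for 48 h before CellTiter-Glo luminescence.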

[14] = qHTS assay to identify small molecule inhibitors of chordoma cells - UCH-1 (AID 1259355); also: nearly all actives have a fitted effect of over 55% in size
In short: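 800 cells/well, overnight attach; compounds pinned at 15 concs, then auranofin/camptothecin/doxorubicin/rubitecan/topotecan combo added; 48hr 37 C, 5% CO2; CellTiter-Glo, 30min RT, luminescence.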

[15] = P-glycoprotein substrates identified in KB-3-1 adenocarcinoma cell line, qHTS therapeutic library screen (AID 1346986); also: nearly all actives have a fitted effect of over 60% in size;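 also: potency is read from the fitted curve at half-maximal effect; potency is for cytotoxicity meaning loss of cell viability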
In short: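 Dose-response cytotoxicity, KB-3-1 vs P-gp-high KB-8-5-11, no colchicine in assay medium. Read: CellTiter-Glo at 72 h.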

## COc1cccc2nc(-c3cccs3)nc(NN3C(=O)C=C(C)C3=O)c12
[1]
  Potency: inactive
[2]
  Potency: 743 nM (active)
[3]
  Potency: 469 nM (active)
[4]
  Potency: 1870 nM (active)
[5]
  Potency: 662 nM (active)
[6]
  Potency: 20900 nM (active)
[7]
  IC50 (viability decrease): 469 nM (active)
[8]
  Potency: 16600 nM (active)
[9]
  Potency: 469 nM (active) and 1.64 µM (active)
[10]
  Potency: 3720 nM (active)

## Cc1ccc(-c2ncn(-c3ccc(Nc4nccc(-c5cccc(N6CCOCC6)c5)n4)cc3)n2)cn1
[1]
  Potency: inactive
[11]
  Potency: 74.3 nM (active)
[2]
  Potency: 118 nM (active)
[4]
  Potency: 52.6 nM (active)
[12]
  Potency: 59 nM (active)
[6]
  Potency: 59 nM (active)
[7]
  IC50 (viability decrease): 74.3 nM (active)
[8]
  Potency: 74.3 nM (active)
[9]
  Potency: 1.05 µM (active)
[10]
  Potency: 3720 nM (active)

## Cn1c2cc(S(C)=O)sc2c2cnn(Cc3cccc(N)c3)c(=O)c21 (stereo not given)
[1]
  Potency: inactive
[11]
  Potency: inactive
[2]
  Potency: inactive
[4]
  Potency: inactive
[12]
  Potency: inactive
[6]
  Potency: inactive
[7]
  IC50 (viability decrease): inactive
[10]
  Potency: inactive

## Cc1cc(Nc2nc(N[C@@H](C)c3ccc(F)cc3)c(C#N)cc2F)n[nH]1
[1]
  Potency: inactive
[11]
  Potency: 1660 nM (active)
[2]
  Potency: 13200 nM (active)
[4]
  Potency: 1320 nM (active)
[9]
  Potency: 935 nM (active) and 580 nM (active)
[10]
  Potency: inactive

## CC[C@@H]1C(=O)N(C)c2cnc(Nc3ccc(C(=O)NC4CCC(N5CCN(CC6CC6)CC5)CC4)cc3OC)nc2N1C(C)C (stereo not given in full)
[1]
  Potency: inactive
[11]
  Potency: 105 nM (active)
[2]
  Potency: 118 nM (active)
[4]
  Potency: 66.2 nM (active)
[5]
  Potency: inactive
[12]
  Potency: 1320 nM (active)
[13]
  Potency: 9.3 nM (active)
[7]
  IC50 (viability decrease): 20.9 nM (active)
[8]
  Potency: 10.5 nM (active)
[10]
  Potency: 105 nM (active)

## Cc1nc2ccc(CN(C)c3ccc(C(=O)N[C@@H](CCC(=O)O)C(=O)O)s3)cc2c(=O)[nH]1
[11]
  Potency: 16.6 nM (active)
[2]
  Potency: 20.9 nM (active)
[3]
  Potency: 26.4 nM (active)
[4]
  Potency: 33.2 nM (active)
[14]
  Potency: inactive
[10]
  Potency: inactive

## CCN(CC)CCCCNc1ncc2cc(-c3cc(OC)cc(OC)c3)c(NC(=O)NC(C)(C)C)nc2n1
[11]
  Potency: 20900 nM (active)
[2]
  Potency: 16600 nM (active)
[3]
  Potency: 18700 nM (active)
[4]
  Potency: 16600 nM (active)
[12]
  Potency: 14800 nM (active)
[13]
  Potency: 18700 nM (active)
[7]
  IC50 (viability decrease): 5260 nM (active)
[8]
  Potency: inactive
[15]
  Potency: 23100 nM (active)

## Cc1ccc(S(=O)(=O)Nc2cc(Cl)ccc2C(=O)Nc2nc(-c3ccccc3)cs2)cc1
[1]
  Potency: inactive
[2]
  Potency: 13200 nM (active)
[3]
  Potency: 16600 nM (active)
[4]
  Potency: 14800 nM (active)
[12]
  Potency: 2640 nM (active)
[7]
  IC50 (viability decrease): 3720 nM (active)

## COc1cccc(Nc2c(C(N)=O)cnc3c(C)cc(S(=O)(=O)c4cccc(C(=O)N(C)C)c4)cc23)c1
[1]
  Potency: inactive
[2]
  Potency: inactive
[3]
  Potency: inactive
[4]
  Potency: inactive
[9]
  Potency: inactive
[10]
  Potency: inactive

## COc1cccc2c(NCc3ccccc3)nc(-n3c(N)nc4ccccc43)nc12
[1]
  Potency: inactive
[2]
  Potency: 8330 nM (active)
[3]
  Potency: 8330 nM (active)
[4]
  Potency: 10500 nM (active)
[9]
  Potency: inactive
[10]
  Potency: 9350 nM (active)

## Nc1nccc(Oc2ccc(NC(=O)c3c[nH]cc(-c4ccc(F)cc4)c3=O)cc2F)c1Cl
[1]
  Potency: inactive
[2]
  Potency: 2960 nM (active)
[3]
  Potency: 743 nM (active)
[4]
  Potency: 2640 nM (active)
[7]
  IC50 (viability decrease): 23500 nM (active)
[8]
  Potency: inactive
[9]
  Potency: 23.5 µM (active) and 16.4 µM (active)
[10]
  Potency: inactive

## CN(C)c1nc(Cc2ccc(NC(=O)c3ccc4ccccc4c3)cc2)nc(Cl)c1CC(=O)O
[1]
  Potency: inactive
[2]
  Potency: inactive
[3]
  Potency: inactive
[4]
  Potency: inactive
[15]
  Potency: inactive
[9]
  Potency: inactive
[10]
  Potency: inactive

## C=CC(=O)N1CCC[C@@H](n2nc(-c3ccc(Oc4ccccc4)cc3)c3c(N)ncnc32)C1
[11]
  Potency: 20900 nM (active)
[2]
  Potency: 29600 nM (active)
[3]
  Potency: 23500 nM (active)
[4]
  Potency: 18700 nM (active)
[5]
  Potency: inactive

## OCCCNc1cc(-c2ccnc(Nc3cccc(Cl)c3)n2)ccn1
[1]
  Potency: inactive
[2]
  Potency: 118 nM (active)
[3]
  Potency: 148 nM (active)
[4]
  Potency: 166 nM (active)
[9]
  Potency: 83.3 nM (active) and 146 nM (active)
[10]
  Potency: 418 nM (active)

## O=C(Nc1ncc(-c2cc(C(F)F)nn2-c2c(Cl)cccc2Cl)s1)C1CC1
[1]
  Potency: inactive
[2]
  Potency: 743 nM (active)
[4]
  Potency: 469 nM (active)
[9]
  Potency: 662 nM (active) and 731 nM (active)
[10]
  Potency: 1050 nM (active)

## CC(=O)OCCN1C(=O)c2c(C)nc3ccc(S(=O)(=O)N4CCOCC4)cc3c2C1=O
[1]
  Potency: inactive
[2]
  Potency: inactive
[4]
  Potency: inactive
[5]
  Potency: inactive
[12]
  Potency: inactive
[6]
  Potency: inactive
[7]
  IC50 (viability decrease): inactive
[8]
  Potency: 10500 nM (active)
[15]
  Potency: inactive
[9]
  Potency: inactive
[10]
  Potency: inactive

## Cc1ccc2nc(NC(=O)CSc3nc4c(c(=O)n3-c3ccccc3)SCC4)sc2c1
[1]
  Potency: inactive
[2]
  Potency: 20900 nM (active)
[3]
  Potency: 16600 nM (active)
[4]
  Potency: 16600 nM (active)
[9]
  Potency: inactive
[10]
  Potency: inactive
